# Results from PubChem BioAssay AID1740 (National Center for Advancing Translational Sciences (NCATS), 2009).
# Results filed as inconclusive are left out. Where a call stands in place of a potency, no number is given. A number with no mark means an inactive call. The source made the active and inactive calls. Calls come from the whole dose curve; as a rule, active = well fitted activation curve with a large enough effect; inconclusive = small, poorly fitted or top-dose-only effect; inactive = no such curve, though single readings can be large or run the other way.
# Assay: Confirmation Concentration-Response Assay for Enhancers of SMN2 Splice Variant Expression
# Details: HEK293 SMN2-exon7-luciferase splicing reporter, luminescence, 30-36 h; series mostly up to 46.1 µM
# Excerpt: NIH Chemical Genomics Center [NCGC] NIH Molecular Libraries Probe Production centers Network [MLPCN] MLPCN Grant: R03 MH084179-01 Assay Submitter (PI): Elliot Androphy NCGC Assay Overview: Spinal muscular atrophy (SMA) is caused by insufficient levels of the survival motor neuron protein SMN. The SMN locus on chromosome 5q13 contains two inverted copies of SMN called SMN1 and SMN2 which are 99% identical at the amino acid level. SMN1 is a fully functional protein and SMN2 skips exon 7 90% of the time. Skipping of exon 7 produces non-functional protein product. 10% of the SMN2 protein includes exon 7 and is fully functional. In the SMA disease state, mutations in the SMN1 locus are the cause of the disease state. Because only 10% of SMN2 is of the fully functional form, it is not sufficient to overcome the deficiency produced by the loss of the SMN1 product. A therapy that either increase the amount of SMN2 product made or to increase the inclusion of exon 7 has been proposed for the treatment of SMA. We have designed an assay to identify small molecules that can increase the amount of functional SMN2 product by appending a luciferase reporter gene after the native SMN2 gene, such that inclusion of exon 7 in the expressed product places the luciferase sequence in frame, thus generating functional luciferase enzyme.
# NCGC Assay Protocol Summary: This screen utilizes a luciferase reporter gene assay, combining the promoter with the major portion of the native SMN2 cDNA (exons 1 -7, intron 8 , exon 8 fused to luciferase) stably expressed in HEK293 cells. Compounds that increase luciferase signal presumably enhance expression of the functional SMN2 splice variant. Passaging media contained DMEM w/ glutamax (+phenol red) 10% FCS, 1x pen/strep, 200 ug/ml hygro, 1x sodium pyruvate. Assay media contained DMEM w/ glutamax (-phenol red) 10% FCS, 1x pen strep, 1x pyruvate Sequence, Parameter, Value, Description (1) Cells, 5 uL, 2000 cells/well, 1536 TC treated White solid bottom plate (2) Time, 10-12 hours, 37C 5% CO2 (3) Compound, 23 nl, MLSMR Library (4) Control Compound, 23 nL, Sodium butyrate st 4.5mM (final) conc (5) Time, 30-36 hours, 37C 5% CO2 (6) Reagent, 3 ul, One Glo (TM) from Promega (7) Time, 5-15 minutes, Room temp (8) Detector, Viewlux: luminescent read, 60 second integration, high speed 2x binning Keywords: Spinal muscular atrophy, SMA, SMN2, high throughput screening, MLSMR, MLPCN, NIH Roadmap, qHTS and NCGC
Structure (SMILES),Potency,activation
NC(=O)C1(N2CCCCC2)CCN(c2nc(-c3ccccc3)cs2)CC1,inactive,
O=C(Cc1c(F)cccc1Cl)N1CCN(C(=O)c2ccco2)CC1,inactive,
CCC1=Nc2ccccc2-c2nnc(SC)nc2O1,inactive,
O=[N+]([O-])c1ccc(-c2nnc(-c3ccccc3)c(N3CCOCC3)n2)cc1,inactive,
OCCCNc1nc(-c2ccc(Cl)cc2)nnc1-c1ccc(Br)cc1,inactive,
COc1ccc(OC)c(-c2csc(N3CCC(c4ccccc4)CC3)n2)c1,inactive,
CCCSc1nnc2c(n1)OC(c1sccc1C)Nc1ccccc1-2 (stereo not given),2000 nM (active),
O=c1[nH]c(=O)n(C2CCCO2)cc1Br (stereo not given),inactive,
O=C(NCCCNCCCNC(=O)c1ccccn1)c1ccccn1,inactive,
NC(=O)C1(N2CCCCC2)CCN(c2nc(-c3ccc(Br)cc3)cs2)CC1,inactive,
CCCCOC(C)n1cc(F)c(=O)[nH]c1=O (stereo not given),inactive,
O=C1CCC(C(=O)Nc2cccc3ccccc23)N1 (stereo not given),inactive,
c1coc(CNc2ncnc3ccccc23)c1,inactive,
CC(C)(C)n1nnnc1C(c1ccc2ncccc2c1)N1CCSCC1 (stereo not given),inactive,
O=C(Nc1nc(-c2ccc3ccccc3c2)cs1)C1CCN(S(=O)(=O)c2cccs2)CC1,inactive,
COc1ccc(-c2csc(N3CCC(C(N)=O)(N4CCCCC4)CC3)n2)cc1,inactive,
OCCCNc1nc(-c2ccc(Br)cc2)nnc1-c1ccc(Cl)cc1,inactive,
COc1ccc(-c2csc(N3CCC(c4ccccc4)CC3)n2)cc1,inactive,
OC[C@H]1O[C@@H](n2cnc3c(Nc4ccccc4)ncnc32)[C@H](O)[C@H]1O,8910 nM (active),
Cc1ccc(-c2nnc(-c3ccccc3)c(-c3ccccc3)n2)cc1,inactive,

Structure (SMILES),Potency,activation
Clc1ccc(-c2nnc(-c3ccc(Br)cc3)c(N3CCSCC3)n2)cc1,,-10.7% [at 9.48 µM]
Cn1c(C(=O)NCc2cccs2)cc2oc3ccccc3c21,2820 nM (active),
c1ccc(-c2nnc(-c3ccccc3)c(-c3c[nH]c4ccccc34)n2)cc1,inactive,
COc1nc(-c2ccccc2)nnc1-c1ccccc1,2510 nM (active),
O=S(=O)(NC1CCCc2ccccc21)c1cnc[nH]1 (stereo not given),inactive,
Cc1oncc1C(=O)Nc1ccc(C(F)(F)F)cc1,7080 nM (active),
Cc1nnc(-c2ccccc2)[nH]c1=O,inactive,
CN(C)CCCN(C(=O)c1cccs1)c1nc(-c2ccccc2)cs1,inactive,
CCOc1c(Cl)cc(C(=O)Nc2ccccc2C(=O)O)cc1Cl,2820 nM (active),
Nc1ccccc1-c1nnn(CC(=O)N2CCCc3ccccc32)n1,inactive,
CN(Cc1ccccc1)Cc1c(F)cccc1F,inactive,
O=[N+]([O-])c1ccc(-c2nnc(-c3ccccc3)c(NCCCO)n2)cc1,inactive,
NC(=O)N1c2ccccc2C=Cc2ccccc21,inactive,
c1coc(CNc2ncnc3nc[nH]c23)c1,inactive,
O=C(Nc1cccnc1)/C(N=Nc1c(Cl)cccc1Cl)=C(\O)c1ccccc1,inactive,
Clc1ccc(-c2nnc(-c3ccccc3)nc2-c2c[nH]c3ccccc23)cc1,,-10.1% [at 9.48 µM]
N#C/C(=C\Nc1ccccc1SC(F)(F)F)c1nc(-c2ccc(Cl)cc2)cs1,inactive,
FC(F)(F)c1cccc(-c2nnc(-c3ccccc3)c(N3CCOCC3)n2)c1,,-5.49% [at 9.48 µM]
Cc1[nH]c2ccccc2c1-c1nc(-c2ccc(Cl)cc2)nnc1-c1ccccc1,inactive,
Cc1ccc(C2c3c(oc4ccccc4c3=O)C(=O)N2CCCN2CCOCC2)o1 (stereo not given),inactive,
